Measurements reported in PubChem BioAssay AID1159580 (chemical genetic matrix, 2015).
“And” between values parts separate entries of the source, which are not always exact repeats. Identical values can stand only once. The whole screen tested about 5,500 compounds, of which about 2,000 (36%) were called active. Roughly 18% stayed inconclusive and do not appear here. No stated cut-off is given here; in the data, active means normalized growth mostly below about 0.91 (no sharp cut-off); inconclusive means no clear call, values can overlap the other calls; inactive means mostly above about 0.92. This is one part of the list.

Test: chemical genetic growth profiling, strain panel (AID 1159580);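 further: tested at 20 µM; growth read once vehicle control cultures reached saturation at 30 °C; 1 = growth at the plate median or of vehicle wells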
Conditions: S. cerevisiae deletion strains, growth OD

Measured: normalized growth

O=C(O)CCCOc1ccc(Cl)cc1Cl
active: locus YBR171W, strain sec66, stronger effect = lower value 0.888 | locus YDR137W, strain rgp1, stronger effect = lower value 0.817 | locus YHR079C, strain IRE1, stronger effect = lower value 0.757 | locus YJL129C, strain trk1, stronger effect = lower value 0.847 | locus YJR066W, strain TOR1, stronger effect = lower value 0.779
0.999 (inactive) and 0.829 (active): locus YHR030C, strain SLT2, stronger effect = lower value
1.01 (inactive) and 0.838 (active): locus YJL095W, strain BCK1, stronger effect = lower value
inactive: locus YAL013W, strain DEP1, stronger effect = lower value 0.993 | locus YAL021C, strain ccr4, stronger effect = lower value 0.941 | locus YAL026C, strain drs2, stronger effect = lower value 0.931 | locus YAL030W, strain snc1, stronger effect = lower value 0.944 | locus YBL061C, strain skt5, stronger effect = lower value 0.948 | locus YBR009C, strain hhf1, stronger effect = lower value 0.951 | locus YBR021W, strain FUR4, stronger effect = lower value 0.97 | locus YBR023C, strain chs3, stronger effect = lower value 0.954 | locus YBR229C, strain ROT2, stronger effect = lower value 1.01 | locus YBR231C, strain swc5, stronger effect = lower value 0.962 | locus YBR279W, strain paf1, stronger effect = lower value 0.962 | locus YCL011C, strain gbp2, stronger effect = lower value 0.957 | locus YCL016C, strain dcc1, stronger effect = lower value 0.958 | locus YCL029C, strain bik1, stronger effect = lower value 1 | locus YCL061C, strain MRC1, stronger effect = lower value 0.938 | locus YCL069W, strain vba3, stronger effect = lower value 0.944 | locus YCR088W, strain abp1, stronger effect = lower value 0.929 | locus YDL005C, strain med2, stronger effect = lower value 0.946 | locus YDL035C, strain GPR1, stronger effect = lower value 1.01 | locus YDL040C, strain nat1, stronger effect = lower value 0.961 | locus YDL074C, strain BRE1, stronger effect = lower value 1 | locus YDL101C, strain DUN1, stronger effect = lower value 1.01 | locus YDL134C, strain PPH21, stronger effect = lower value 0.999 | locus YDL185W, strain tfp1, stronger effect = lower value 0.986 | locus YDL192W, strain arf1, stronger effect = lower value 1.02 | locus YDR001C, strain nth1, stronger effect = lower value 0.942 | locus YDR069C, strain doa4, stronger effect = lower value 0.955 | locus YDR101C, strain arx1, stronger effect = lower value 1.01 | locus YDR150W, strain NUM1, stronger effect = lower value 0.994 | locus YDR159W, strain sac3, stronger effect = lower value 0.902 | locus YDR162C, strain NBP2, stronger effect = lower value 0.99 | locus YDR195W, strain ref2 0.955 | locus YDR297W, strain sur2, stronger effect = lower value 0.962 | locus YDR318W, strain mcm21, stronger effect = lower value 1.01 | locus YDR334W, strain swr1, stronger effect = lower value 0.945 | locus YDR335W, strain msn5, stronger effect = lower value 0.943 | locus YDR388W, stronger effect = lower value 1.01 | locus YDR392W, strain spt3, stronger effect = lower value 0.893 | locus YDR502C, strain sam2, stronger effect = lower value 1.01 | locus YEL003W, strain gim4, stronger effect = lower value 0.963 | locus YEL037C, strain rad23, stronger effect = lower value 0.954 | locus YEL061C, strain CIN8 (second series), stronger effect = lower value 0.929 | locus YEL061C, strain CIN8, stronger effect = lower value 0.998 | locus YER015W, strain faa2, stronger effect = lower value 0.969 | locus YER016W, strain bim1, stronger effect = lower value 0.962 | locus YER110C, stronger effect = lower value 1.01 | locus YER111C, strain swi4, stronger effect = lower value 0.944 | locus YER155C, strain BEM2 (second series), stronger effect = lower value 0.887 | locus YER155C, strain BEM2, stronger effect = lower value 0.98 | locus YER167W, strain BCK2, stronger effect = lower value 0.991 | locus YFR010W, strain ubp6, stronger effect = lower value 0.951 | locus YGL078C, strain dbp3, stronger effect = lower value 1.01 | locus YGL086W, strain mad1, stronger effect = lower value 0.99 | locus YGL167C, strain pmr1, stronger effect = lower value 0.929 | locus YGL173C, strain kem1, stronger effect = lower value 0.952 | locus YGL227W, strain vid30, stronger effect = lower value 0.93 | locus YGL240W, strain doc1, stronger effect = lower value 0.912 | locus YGL248W, strain PDE1, stronger effect = lower value 1.01 | locus YGL253W, strain hxk2, stronger effect = lower value 0.939 | locus YGR078C, strain PAC10, stronger effect = lower value 1.01 | locus YGR135W, strain pre9, stronger effect = lower value 1.01 | locus YGR229C, strain SMI1, stronger effect = lower value 1.03 | locus YGR252W, strain gcn5, stronger effect = lower value 0.982 | locus YHR013C, strain ard1, stronger effect = lower value 0.93 | locus YHR027C, strain rpn1, stronger effect = lower value 0.938 | locus YHR079C, strain IRE1 (second series), stronger effect = lower value 1.01 | locus YHR094C, strain hxt1, stronger effect = lower value 1.01 | locus YHR129C, strain ARP1, stronger effect = lower value 0.993 | locus YHR142W, strain chs7, stronger effect = lower value 0.939 | locus YHR200W, strain rpn10, stronger effect = lower value 1 | locus YIL066C, strain RNR3, stronger effect = lower value 1.01 | locus YIL073C, strain SPO22, stronger effect = lower value 1.1 | locus YIL125W, strain kgd1, stronger effect = lower value 0.991 | locus YIR030C, strain dcg1, stronger effect = lower value 1.01 | locus YJL092W, strain hpr5, stronger effect = lower value 0.94 | locus YJL095W, strain BCK1 (second series), stronger effect = lower value 0.95 | locus YJL115W, strain asf1, stronger effect = lower value 0.922 | locus YJL134W, strain LCB3, stronger effect = lower value 0.998 | locus YJL154C, strain vps35, stronger effect = lower value 0.948 | locus YJL164C, strain tpk1, stronger effect = lower value 0.961 | locus YJL166W, strain qcr8, stronger effect = lower value 0.942 | locus YJL168C, strain set2, stronger effect = lower value 1.01 | locus YJL187C, strain SWE1 (second series), stronger effect = lower value 0.999 | locus YJL187C, strain SWE1, stronger effect = lower value 0.947 | locus YJR043C, strain POL32, stronger effect = lower value 0.997
